# Data from the supplement of paper PMC7261846.
# Structures can show the parent of a compound that is named as a salt. ± gives the uncertainty stated by the source.
# Tested on: Candida albicans SNY425 biofilm
# Assay: biofilm OD600 with compound plus antifungal (OD600 (absorbance)); higher = more biofilm remaining
# [1] = assay detail: disruption of 24-h mature biofilm (compound + antifungal for a second 24 h)
# [2] = assay detail: sustained inhibition (compound + antifungal during 90-min adherence and 24-h growth)
SMILES,biofilm OD600 [1],biofilm OD600 [2]
"O=c1oc(Cl)c(Cl)c2ccccc12 [3,4-Dichloroisocoumarin] + C[C@@H]1[C@H](O)[C@@H](C)/C=C/C=C/C=C/C=C/C=C/C=C/C=C/[C@H](O[C@@H]2O[C@H](C)[C@@H](O)[C@H](N)[C@@H]2O)C[C@@H]2O[C@](O)(C[C@@H](O)C[C@@H](O)[C@H](O)CC[C@@H](O)C[C@@H](O)CC(=O)O[C@H]1C)C[C@H](O)[C@H]2C(=O)O [amphotericin B] (first compound 12.5 µM)",0.252 ± 0.013,0.196 ± 0.0087
CC[C@H](C)[C@H](N)C(=O)N1CCSC1 [P32/98 hemifumarate salt] + CC[C@H](C)C[C@H](C)CCCCCCCCC(=O)N[C@H]1C[C@@H](O)[C@@H](NCCN)NC(=O)[C@@H]2[C@@H](O)CCN2C(=O)[C@H]([C@H](O)CCN)NC(=O)[C@H]([C@H](O)[C@@H](O)c2ccc(O)cc2)NC(=O)[C@@H]2C[C@@H](O)CN2C(=O)[C@H]([C@@H](C)O)NC1=O [caspofungin] (first compound 12.5 µM),0.254 ± 0.0085,0.171 ± 0.0047
CCC[C@@]1(CCc2ccccc2)CC(O)=C([C@H](CC)c2cccc(NS(=O)(=O)c3ccc(C(F)(F)F)cn3)c2)C(=O)O1 [tipranavir] + CC[C@H](C)C[C@H](C)CCCCCCCCC(=O)N[C@H]1C[C@@H](O)[C@@H](NCCN)NC(=O)[C@@H]2[C@@H](O)CCN2C(=O)[C@H]([C@H](O)CCN)NC(=O)[C@H]([C@H](O)[C@@H](O)c2ccc(O)cc2)NC(=O)[C@@H]2C[C@@H](O)CN2C(=O)[C@H]([C@@H](C)O)NC1=O [caspofungin] (first compound 12.5 µM),0.268 ± 0.011,0.192 ± 0.0071
CNC(=O)[C@H](Cc1c[nH]c2ccccc12)NC(=O)[C@@H](CC(=O)NO)CC(C)C + OC(Cn1cncn1)(Cn1cncn1)c1ccc(F)cc1F [fluconazole] (first compound 12.5 µM),0.272 ± 0.014,0.158 ± 0.0086
C[C@H](CS)C(=O)N1CCC[C@H]1C(=O)O [Captopril] + OC(Cn1cncn1)(Cn1cncn1)c1ccc(F)cc1F [fluconazole] (first compound 12.5 µM),0.281 ± 0.0069,0.167 ± 0.01
CCN1C(=O)C=CC1=O [N-Ethylmaleimide] + C[C@@H]1[C@H](O)[C@@H](C)/C=C/C=C/C=C/C=C/C=C/C=C/C=C/[C@H](O[C@@H]2O[C@H](C)[C@@H](O)[C@H](N)[C@@H]2O)C[C@@H]2O[C@](O)(C[C@@H](O)C[C@@H](O)[C@H](O)CC[C@@H](O)C[C@@H](O)CC(=O)O[C@H]1C)C[C@H](O)[C@H]2C(=O)O [amphotericin B] (first compound 4 µM),0.304 ± 0.0086,0.189 ± 0.0049
Cc1cccc(C)c1OCC(=O)N[C@@H](Cc1ccccc1)[C@@H](O)C[C@H](Cc1ccccc1)NC(=O)[C@H](C(C)C)N1CCCNC1=O [lopinavir] + OC(Cn1cncn1)(Cn1cncn1)c1ccc(F)cc1F [fluconazole] (first compound 12.5 µM),0.246 ± 0.01,0.141 ± 0.021
CO[C@@H]1[C@H](OC(=O)/C=C/C=C/C=C/C=C/C(=O)O)CC[C@]2(CO2)[C@H]1[C@@]1(C)O[C@@H]1CC=C(C)C [Fumagillin] + OC(Cn1cncn1)(Cn1cncn1)c1ccc(F)cc1F [fluconazole] (first compound 12.5 µM),0.246 ± 0.013,0.117 ± 0.0056
CC(C)(C)NC(=O)[C@@H]1C[C@@H]2CCCC[C@@H]2CN1C[C@@H](O)[C@H](Cc1ccccc1)NC(=O)[C@H](CC(N)=O)NC(=O)c1ccc2ccccc2n1 [saquinavir] + OC(Cn1cncn1)(Cn1cncn1)c1ccc(F)cc1F [fluconazole] (first compound 12.5 µM),0.255 ± 0.0074,0.112 ± 0.009
CCC[C@@]1(CCc2ccccc2)CC(O)=C([C@H](CC)c2cccc(NS(=O)(=O)c3ccc(C(F)(F)F)cn3)c2)C(=O)O1 [tipranavir] + C[C@@H]1[C@H](O)[C@@H](C)/C=C/C=C/C=C/C=C/C=C/C=C/C=C/[C@H](O[C@@H]2O[C@H](C)[C@@H](O)[C@H](N)[C@@H]2O)C[C@@H]2O[C@](O)(C[C@@H](O)C[C@@H](O)[C@H](O)CC[C@@H](O)C[C@@H](O)CC(=O)O[C@H]1C)C[C@H](O)[C@H]2C(=O)O [amphotericin B] (first compound 12.5 µM),0.264 ± 0.0073,0.185 ± 0.0069
